From PubChem BioAssay
Most compounds without a hit are left out; they make up all but 22% or so of the library.
CYP2C19 activ = increases human CYP2C19 enzyme activity; 96,000 tested, under 10 active; recombinant CYP2C19, luciferin-H EGE luminescence; stronger effect = higher value; 0 = fully inhibited enzyme, 1 = untreated enzyme; activation factor at 5 µM;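 active means activation factor of at least 2 at 5 µM in the primary screen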
E-sel TNF inh = TNF alpha driven E-selectin expression inhibition. HUVEC TNFa-induced E-selectin immunofluorescence, high content. inhibition, % at 2 µM. hit rate 0.71% among 120,000. AID 1246;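 active means inhibition above the batch mean plus 3 SD, and confirmed as a hit on visual image review, cut at about 43% in these data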
CYP2C19 inh = inhibitors of human CYP2C19. CYP2C19 Supersomes, luciferin-H EGE luminescence, 30 min. hit rate 21% among 96,000. inhibition, % at 5 µM. AID 778;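 active means CYP2C19 inhibition above a set limit at 5 µM in the primary screen, cut at about 50% in these data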
CYP2C9 inhib = human CYP2C9 inhibition. P11712. CYP2C9 Supersomes, luciferin-H conversion, luminescence. inhibition, % at 5 µM. hit rate 20% among 96,000. AID 777;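 active means blocking of liver enzyme CYP2C9 beyond about 50% at 5 µM, limit read from the data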
Target sequence (P11712 whole entry, looked up): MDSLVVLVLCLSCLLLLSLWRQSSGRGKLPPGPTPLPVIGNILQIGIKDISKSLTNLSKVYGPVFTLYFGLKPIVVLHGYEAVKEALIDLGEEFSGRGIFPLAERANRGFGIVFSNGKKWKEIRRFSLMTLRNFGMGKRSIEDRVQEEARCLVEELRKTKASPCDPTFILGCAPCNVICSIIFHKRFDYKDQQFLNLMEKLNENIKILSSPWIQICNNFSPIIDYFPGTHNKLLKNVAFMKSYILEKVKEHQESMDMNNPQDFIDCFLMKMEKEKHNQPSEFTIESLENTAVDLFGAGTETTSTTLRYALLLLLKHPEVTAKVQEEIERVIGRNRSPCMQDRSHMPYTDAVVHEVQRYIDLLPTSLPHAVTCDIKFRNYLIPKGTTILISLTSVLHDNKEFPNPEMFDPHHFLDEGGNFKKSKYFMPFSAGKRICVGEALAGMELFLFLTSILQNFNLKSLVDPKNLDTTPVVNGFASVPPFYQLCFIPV
CYP2C9 act = CYP2C9 (human) activation; P11712; recombinant CYP2C9, luciferin-H conversion, luminescence; stronger effect = higher value; factor 1 = untreated enzyme, 0 = blocked; activation factor at 5 µM; hit rate 1.4% among 96,000; AID 1024;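 active means activation factor of 2 or more for CYP2C9 at a 5 µM dose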
cytoskel mod = cytoskeleton assembly modification; HUVEC TNFa F-actin phalloidin imaging, high content; inhibition, % at 2 µM; hit rate 0.18% among 91,000;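 active means inhibition above the batch mean plus 3 SD and confirmed as a hit by visual image inspection, cut at about 30% in these data, passing the limit was not always enough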
Hits are given with their value; - = inactive; . = not tested or not shown.

SMILES	CYP2C19 activ	E-sel TNF inh	CYP2C19 inh	CYP2C9 inhib	CYP2C9 act	cytoskel mod
CCc1ccc(/C=C2\Oc3cc(OS(C)(=O)=O)ccc3C2=O)cc1	.	-	.	.	.	.
Brc1ccccc1Cn1c(-c2cscn2)nc2ccccc21	-	-	56	-	-	-
CCOC(=O)c1[nH]c2ccc(Br)cc2c1NC(=O)CCN1CCC(C)CC1	-	-	58	-	-	-
Cc1ccc(NC(=O)C(=O)NC2CCCCC2)cc1	-	-	-	-	-	.
Cc1ccc2c(c1)NC(=O)c1cccc([N+](=O)[O-])c1CO2	.	-	.	.	.	.
COc1ccc(CCNc2oc(COc3ccc(Br)cc3)nc2C#N)cc1OC	-	-	-	51	-	-
O=C(CSc1nccc(=O)[nH]1)Nc1ccc(Br)c(Cl)c1	-	-	-	79	-	-
Cc1cc(C)c(NS(=O)(=O)c2ccc(Cl)c(C(=O)O)c2)c(C)c1	-	-	-	61	-	-
CN=C(Nc1ccccc1)SC1CC(=O)N(c2ccc(C(=O)OC)cc2)C1=O (stereo not drawn)	-	-	-	68	-	-
Cc1ccc(C(C)C)c(OC(=O)/C=C/c2ccccc2)c1	-	-	-	-	-	-
Cc1cc(C)cc(NC(=O)c2nnn(Cc3cc(C)ccc3C)c2N)c1	-	.	-	68.5	-	-
CCCC(=O)Nc1ccc2oc(-c3ccncc3)nc2c1	-	-	56	78	-	-
Cn1nnnc1SCC(=O)Nc1cccc([N+](=O)[O-])c1	.	76	.	.	.	.
COc1ccc(NC(=S)NNC(=O)c2ccccc2OC(F)F)cc1	-	-	-	54.5	-	-
O=C(CSc1nnc(-c2ccccc2F)n1C1CC1)NC(=O)c1cccc([N+](=O)[O-])c1	.	-	.	.	.	.
CCCNC(=O)c1cn(CC)c2cc(N3CCN(C)CC3)c(F)cc2c1=O	-	-	-	-	-	-
Cc1sc2ncnc(Sc3nnnn3-c3ccc(Cl)cc3)c2c1C	-	-	-	-	-	-
Cc1cccc(/C=C2/SC(=O)N(Cc3ccccc3)C2=O)n1	-	-	-	-	-	-
CCN(CC(O)COCc1ccc(Cl)cc1)C1CCCCC1 (stereo not drawn)	.	-	.	.	.	.
O=C(CNC(=O)c1ccco1)NCC(=O)OC(C(=O)c1ccccc1)c1ccc(Cl)cc1 (stereo not drawn)	.	-	.	.	.	-
COc1cc(S(=O)(=O)N2CCCCC2)ccc1NC(=O)Cc1ccccc1	-	-	-	-	-	-
CC(C(=O)N=Nc1c(O)[nH]c2ccccc12)n1cnc2ccccc2c1=O (stereo not drawn)	.	-	.	.	.	.
O=C(NCC1CCCO1)c1onc(CSc2ccc(Cl)cc2)c1C(=O)O (stereo not drawn)	-	-	-	51	-	-
CCOC(=O)C1CCN(C(=O)COC(=O)c2cccc(F)c2)CC1	.	-	.	.	.	.
Cc1ccc(-n2nc(C)c(C3C(C#N)=C(N)OC4=C3C(=O)CC(C)(C)C4)c2Cl)cc1 (stereo not drawn)	-	.	-	-	-	.
SMILES	CYP2C19 activ	E-sel TNF inh	CYP2C19 inh	CYP2C9 inhib	CYP2C9 act	cytoskel mod
CCCC(C(=O)NCc1ccc(OC)cc1)N(Cc1ccco1)C(=O)c1snc(C(N)=O)c1N (stereo not drawn)	-	-	60	-	-	-
Cc1nonc1OC(C)CNc1ccc([N+](=O)[O-])cc1 (stereo not drawn)	-	-	98	63	-	-
COCCn1cnnc1SCC(=O)c1ccc(S(=O)(=O)N2CCCC2)cc1	-	-	57	-	-	.
Nc1nonc1C(=O)NCCNC(=O)c1ccccc1F	.	-	.	.	.	-
Cc1ccc(S(=O)(=O)Cc2ccc(C(=O)O)o2)cc1	-	-	-	-	-	-
CCOC(=O)CSc1nc2ccccc2c(=O)n1CCC(=O)NCCc1ccc(OC)c(OC)c1	-	-	60	65	-	-
Cc1ccc(CCNC(=O)Cn2cccc2)cc1	-	-	76.5	-	-	-
Clc1ccc2nc(CN3CCCc4ccccc43)cn2c1	-	.	87.8	92.7	-	-
COc1ccc(C2=NN(CN3C(=O)C(=O)c4ccccc43)C(c3ccc(OC)cc3)C2)cc1 (stereo not drawn)	.	-	.	.	.	.
O=C(CSc1nc2c(cnn2-c2ccccc2)c(=O)[nH]1)N1N=C(c2cccs2)CC1c1ccc(F)cc1 (stereo not drawn)	.	-	.	.	.	.
COc1ccc2cc(CN(CCO)C(=O)c3ccccc3F)c(=O)[nH]c2c1	-	100	-	-	-	-
Nc1ccc2oc(-c3cccs3)nc2c1	-	-	-	-	-	-
CCOC(=O)C1=C(C)OC(N)=C(C#N)C1c1ccc(OC)c(C)c1OC (stereo not drawn)	-	.	72.8	55.3	-	.
